Screen size: about 340,000 compounds; about 930 (0.27%) were called active.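 Rule for the calls: active = inhibition above the screen-wide average of all tested compounds plus 3 SD (cut at about 25% in these data); inactive = the rest.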 The sample as a whole holds a higher share of actives than the screen did.
biological target: Platelet-activating factor acetylhydrolase IB subunit alpha1 (Homo sapiens) (UniProt Q15102); assay: inhibition of PAF acetylhydrolase 1B subunit 3 – biochemical, fluorescence polarization, human, primary screen (AID 492972); conditions: recombinant PAFAH1B3, FP-rhodamine probe, at 3.39 µM, active compounds read high;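 note: 0% = enzyme with DMSO only and 100% = wells lacking PAFAH1B3 protein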
Sequence (Q15102 whole entry, looked up): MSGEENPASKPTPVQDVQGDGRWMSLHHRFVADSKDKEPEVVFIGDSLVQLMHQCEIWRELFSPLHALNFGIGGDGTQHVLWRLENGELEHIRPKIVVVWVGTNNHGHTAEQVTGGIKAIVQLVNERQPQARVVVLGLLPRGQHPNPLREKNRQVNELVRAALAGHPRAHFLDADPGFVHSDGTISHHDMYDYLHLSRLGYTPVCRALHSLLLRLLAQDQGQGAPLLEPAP

| SMILES | inhibition |
| --- | --- |
| O=C(NNc1ccccc1Cl)C(O)(c1cccc(C(F)(F)F)c1)c1cccc(C(F)(F)F)c1 | 8.34% (inactive) |
| CC(=O)c1c(C)[nH]c(C(=O)N2CCN(S(=O)(=O)c3ccc(F)c(F)c3)CC2)c1C | 0.06% (inactive) |
| O=C(O)c1ccc(OCC2CCCO2)cc1 (stereo not drawn) | 10.9% (inactive) |
| COc1ccc(N2CCN(C3CCCCC3NS(=O)(=O)c3ccccc3)CC2)cc1 (stereo not drawn) | 7.46% (inactive) |
| O=C1C=C(NS(=O)(=O)c2ccccc2)C(=O)c2ccccc21 | 13.3% (inactive) |
| COc1cc(CNCCN(C)C)ccc1OCc1c(F)cccc1Cl | 7.89% (inactive) |
| O=C(OCC(=O)N1CCN(c2ccccc2)CC1)c1ccc([N+](=O)[O-])s1 | 53.8% (active) |
| O=C(CN1C(=O)NC2(CCCCCC2)C1=O)Nc1ccc([N+](=O)[O-])cc1 | 7% (inactive) |
| Clc1cc(NC2CCCCC2)ncn1 | 6.06% (inactive) |
| O=C(Nc1nnc(-c2ccc(F)cc2)s1)c1c(F)cccc1Cl | 4.95% (inactive) |
| O=C(O)/C=C/c1ccc(OCCCF)cc1 | 9.5% (inactive) |
| CCN1CCc2nc(NC(=O)c3cc(F)c(F)cc3Cl)sc2C1 | 1.2% (inactive) |
| CC(c1ccco1)N(C(=O)COc1ccccc1[N+](=O)[O-])c1ccccn1 (stereo not drawn) | 10.8% (inactive) |
| O=C(Nc1ccc(Br)cc1)C1CCC(=O)N1Cc1ccccc1Cl (stereo not drawn) | 7.1% (inactive) |
| O=C(CN1CCN(C(=O)c2ccco2)CC1)Nc1ccc(Cl)c(C(F)(F)F)c1 | 8.31% (inactive) |
| CC1CCCC(NC(=O)COC(=O)[C@@H]2CC(O)CN2S(=O)(=O)c2ccc3c(c2)OCCO3)C1C (stereo partly drawn) | -2.21% (inactive) |
| CC(=O)Nc1ccc(S(=O)(=O)N2CCC(C(=O)N[C@@H](Cc3ccccc3)C(=O)O)CC2)cc1 | -0.21% (inactive) |
| O=C(Cn1nc([N+](=O)[O-])nc1Br)NC1CCCCC1 | 11% (inactive) |
| CN1C(c2ccc(F)cc2)=CS/C1=C(/C#N)c1nnc2n1-c1ccccc1SC2 | 25.7% (active) |
| Cc1ccc(C)c(NC(=O)NNC(=O)c2ccc3ccccc3c2O)c1 | 39.8% (active) |

| SMILES | inhibition |
| --- | --- |
| CN(Cc1ccccc1)C(=O)C1CCCN(c2ncnc3c2nc2n3CCCCC2)C1 (stereo not drawn) | 3.41% (inactive) |
| Cn1cccc1/C=N/NC(=O)c1ccc(OC(F)(F)C(F)F)cc1 | 4.01% (inactive) |
| CCSC(C)CC1C/C(=N/O)c2c(C)noc2C1 (stereo not drawn) | 4.48% (inactive) |
| CCC(C(=O)Nc1ccc(C(C)C)cc1)c1ccccc1 (stereo not drawn) | -2.07% (inactive) |
| Cc1ccc(C)c(S(=O)(=O)N2CCN(C(=O)Nc3ccccc3)CC2)c1 | 3.11% (inactive) |
| CCOc1ccc(S(=O)(=O)n2ccnc2)c2ccccc12 | 4.28% (inactive) |
| O=C(COc1ccccc1)Nc1cc2c3c(c1)CC(=O)N3CCC2 | 3.19% (inactive) |
| Oc1cccc(/C=N/Nc2ccc(Cl)nn2)c1O | 55.2% (active) |
| CCCc1ccc(OCC(O)CN2CCN(C(=O)OCC)CC2)cc1 (stereo not drawn) | -2.88% (inactive) |
| O=C(NCc1cccnc1)c1ccc(CS(=O)(=O)c2ccc(Br)cc2)o1 | 2.95% (inactive) |
| O=C(c1cc2cc(Br)cc(Br)c2oc1=O)N1CCOCC1 | 0.41% (inactive) |
| CCCCCC(=O)Nc1ccc(-c2cn3cccnc3n2)cc1 | 8.1% (inactive) |
| CN(C)CCN=c1cc(-c2ccccc2)oc2ccc(Cl)cc12 | 5.11% (inactive) |
| COc1ccccc1C(=O)c1ccccc1C(=O)c1ccccc1 | 8.6% (inactive) |
| O=C(N/N=C/c1sc(N2CCCCC2)nc1-c1cccs1)c1cccnc1 | 26.1% (active) |
| COc1ccc(N2CCN(C(=O)C3CCN(C(=O)c4ccccc4Cl)CC3)CC2)cc1 | -0.01% (inactive) |
| COC(=O)C1=C[C@@H](C(=O)OC)[C@@H]2C3=C(C(=O)[C@]2(C)NC(=O)c2ccccc2)[C@H](C)n2c(=O)n(C)c(=O)n2[C@@H]3C1 | 4.02% (inactive) |
| CC/C(=N\NC(=O)c1c(C)nc2ccccn12)c1ccc(Cl)cc1 | 2.04% (inactive) |
| CCCS(=O)(=O)N1CCCC(C(=O)NCCN2CCCCC2C)C1 (stereo not drawn) | -3.97% (inactive) |
| CCCc1nc(N)nc2c1C(=O)CC(C)(C)C2 | 3.91% (inactive) |

| SMILES | inhibition |
| --- | --- |
| S=C(NCCCc1ccccc1)Nc1ccc(Br)cc1 | 7.28% (inactive) |
| CC1=Nn2c(nnc2-c2ccccc2)SC1 | 6.68% (inactive) |
| COc1ccc(C(=O)OCC(=O)c2ccc(C)c(S(=O)(=O)N3CCOCC3)c2)cc1OC | 14% (inactive) |
| N#Cc1c(-c2ccc(Cl)cc2)c2c([nH]c1=S)CCCC2 | 2.52% (inactive) |
| CC(=O)N(C1=C(Cl)C(=O)c2ccccc2C1=O)c1ccc(C(=O)O)cc1 | 39% (active) |
| CNC(=S)N/N=C/c1cn(Cc2ccc(C)cc2)c2ccccc12 | 3.79% (inactive) |
| COc1cccc2c1C(=O)c1c(O)c3c(c(O)c1C2=O)CC(O)(C(C)=NNC(=O)c1ccc(Cl)c(Cl)c1)CC3OC1CC(N)C(O)C(C)O1 (stereo not drawn) | 44.5% (active) |
| Clc1ccc(C=NC23CN4CN(CN(C4)C2)C3)cc1 | 0.87% (inactive) |
| CC(C)C(C(=O)NC1CCCCC1)N(CC1CCCO1)C(=O)CNS(=O)(=O)c1ccc(F)cc1 (stereo not drawn) | 3.67% (inactive) |
| O=C(COC(=O)c1cccnc1Cl)NC12CC3CC(CC(C3)C1)C2 | 16.2% (inactive) |
| COc1ccc(C(=O)C(C)OC(=O)c2cccc(S(=O)(=O)Nc3c(C)n(C)n(-c4ccccc4)c3=O)c2)cc1 (stereo not drawn) | 10% (inactive) |
| CCOC(=O)c1c(C)[nH]c2c1-c1ccccc1C(=O)C2=O | 58.3% (active) |
| CC(C)(C)NC(=O)NC(=O)CN1CCC(Cc2ccccc2)CC1 | 0.05% (inactive) |
| OCCNc1nc2ccccc2n1-c1ncnc2sc3c(c12)CCC3 | 10.6% (inactive) |
| Cn1ncc2c(N3CCCCC3)nc(NCCCO)nc21 | 8.53% (inactive) |
| O/N=C1\CC2(Cc3nonc31)OCCO2 | 2.79% (inactive) |
| CCCCNC(=O)N(O)C1N(/N=C/c2ccc(N(C)C)cc2)C(=S)SC1(C)C (stereo not drawn) | 40.5% (active) |
| Cc1nnc(SCCCn2c(N3CCCCC3)nc3c2c(=O)[nH]c(=O)n3C)s1 | 5.57% (inactive) |
